Screening data (PubChem)
Luc counter: blocks Kinase-Glo luciferase, a counter-screen artifact | Q27757 | Kinase-Glo luciferase, ATP luminescence, 8 min | Potency, µM (highest dose often 38.3 µM), inactives show at the top dose activity change, negative = inhibition, hits mostly inhibitors | hit rate 0.28% among 200,000 | AID 1379; note: nearly all actives have a fitted effect of over 60% in size
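Compound is pinned into ATP-containing buffer (10 uM ATP, imidazole pH 7.2, 7 mM MgCl2). Kinase-Glo luciferase reagent is then added. Light output is recorded following an 8-min room-temperature incubation.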
VP16 counter: Gal4-VP16 reporter inhibition counter-screen; hit rate 3.5% among 310,000; Potency, µM (highest dose often 53.6 µM), for inactives: top-dose activity, negative = inhibition, actives largely listed as inhibitors; Drosophila S2 Gal4-VP16 UAS-luciferase, luminescence, 20 h;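 note: Gal4-VP16 expression switched on by copper sulfate through the metallothionein promoter; nearly all actives have a fitted effect of over 50% in size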
RORgamma inh: blocks mouse ROR gamma transcriptional activity. AID 2551. hit rate 5.4% among 310,000. P51450. Drosophila S2 Gal4-RORgamma UAS-luciferase reporter, 20 h. Potency, µM (highest dose often 53.6 µM), for the others: top-dose activity change, negative = inhibition, most hits filed as inhibitors; note: nearly all actives have a fitted effect of over 60% in size
Target sequence (P51450 whole entry, looked up, the tested form may be a part): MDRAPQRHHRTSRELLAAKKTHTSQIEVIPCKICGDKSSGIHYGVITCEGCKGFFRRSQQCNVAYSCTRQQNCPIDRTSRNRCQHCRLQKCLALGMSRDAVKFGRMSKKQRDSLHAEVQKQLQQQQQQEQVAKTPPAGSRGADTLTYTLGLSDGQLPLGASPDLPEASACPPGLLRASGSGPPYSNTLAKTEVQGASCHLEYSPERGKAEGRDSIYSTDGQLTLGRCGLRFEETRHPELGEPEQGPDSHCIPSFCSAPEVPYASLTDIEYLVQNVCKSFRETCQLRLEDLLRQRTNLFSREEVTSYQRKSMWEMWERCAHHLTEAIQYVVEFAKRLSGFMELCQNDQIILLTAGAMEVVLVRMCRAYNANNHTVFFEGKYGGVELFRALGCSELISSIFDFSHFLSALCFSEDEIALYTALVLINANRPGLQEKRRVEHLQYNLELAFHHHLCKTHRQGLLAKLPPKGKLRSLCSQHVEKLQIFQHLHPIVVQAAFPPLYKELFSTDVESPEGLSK
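Stably transfected Drosophila Schneider cells are the test system, with ROR gamma fused to Gal4 and luciferase under UAS control; luminescence is read after 20 hr of 700 uM copper sulfate induction at ambient temperature.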
Numbers without * were called inactive; u = inconclusive; x = no result shown; ! = not active in a repeat; [ ] = another dose, or the depositor's remark. Hits are enriched below; roughly 6.2% of the tested compounds scored in any of these assays. Calls come from the whole dose curve; as a rule, active = well fitted curve in the direction sought with a large enough effect; inconclusive = small, poorly fitted or top-dose-only effect, or another doubt; inactive = no such curve, though single readings can be large; an effect the other way counts as inactive or inconclusive. % is set by controls: 0 for no effect and ±100 for the full control effect; potency is the fitted concentration of half-maximal effect.

SMILES	Luc counter	VP16 counter	RORgamma inh
C=CCN1CCN(C(=O)c2cc3c(s2)CCCC3)CC1	x	-14.5%	12.2%
CC(C)(C)c1ccc(C(=O)NCCCN2CCN(CCCNC(=O)c3ccc(C(C)(C)C)cc3)CC2)cc1	0.4%	12.6µM*	7.08µM*
CN1CCN(c2ncc3nc(-c4cccc(C#N)c4)c(=O)n(CCc4ccccc4)c3n2)CC1	x	1.1%	-9.9%
Cc1nc2cc(NC(=O)Nc3ccccc3Cl)ccc2n1C	u	11.2µM*	5.01µM*
CC(Sc1ncnc2sc(-c3ccccc3)cc12)C(N)=O (stereo not given)	x	-25.4%	12.6µM*
COC(=O)CCC[N+](C)(C)C	x	-6.6%	0.0%
CCc1ccc2c(c1)c(N=NC1=NC(=O)CS1)c(O)n2CC	-0.7%	u	11.2µM*
CCOC(=O)CSc1nc2ccc(N3CCOCC3)cc2c(=O)n1Cc1ccccc1	-1.9%	u	12.6µM*
CC/C(=N\NC(=O)c1cc(C)nc2ccccc12)c1ccc(C)s1	-4.2%	-2.0%	-32.2%
CCc1ccc(NC(=O)C(C)OC(=O)c2cccc(S(=O)(=O)N3CCc4ccccc4C3)c2)cc1 (stereo not given)	0.5%	-16.6%	38.4%
Cc1cccc(N2CN(Cc3ccco3)CNC2=S)c1	3.6%	u	11.2µM*
CC(C)c1ccc(O)c(NC(=O)c2ncn[nH]2)c1	-1.7%	9.3%	17.7%
OC(COCC(F)(F)C(F)(F)C(F)(F)C(F)F)Cn1c2ccccc2c2ccccc21 (stereo not given)	-3.4%	5.01µM*	u
CCCN1CNC(=S)N(Cc2ccccc2)C1	2.4%	7.08µM*	5.62µM*
Cc1ccc(S(=O)(=O)N(C)C)cc1NC(=S)NC(C)CCC(C)C (stereo not given)	2.0%	u	12.6µM*
O=C(O)c1cccc(CSc2nnc(-c3ccco3)o2)c1	-0.4%	u	u
Oc1ccc(/C=N/N=C/c2ccc(O)c(O)c2)cc1O	x	u	-17.7%
CC(=O)O[C@]1(C(C)=O)CC[C@H]2C3C=C(Cl)C4=CC(=O)[C@@H]5C[C@H]5[C@]4(C)C3CC[C@@]21C (stereo not given in full)	-3.3%	x	x
O=[N+]([O-])c1ccc(Nc2nc3ccccc3s2)cc1	0.9%[7.66 µM]	x	x
C=CCn1c(/N=C/c2ccc(N(C)C)cc2)nc2ccccc21	x	2.4%	-27.4%
Cc1ccc(C(=O)NC(=S)NNS(=O)(=O)c2ccccc2)cc1	0.8%	14.1µM*	3.16µM*
CCN1CCN(C(=S)NCC2CCCO2)CC1 (stereo not given)	3.0%	-6.8%	-13.6%
CCOc1ccc(CCNC(=O)C2CCN(c3nn4c(=O)cc(C)nc4s3)CC2)cc1OCC	0.1%	-1.4%	14.8%
COc1ccc(CN2C(=NC(=O)CCC3CCCC3)SC3CS(=O)(=O)CC32)cc1 (stereo not given)	x	5.3%	-7.7%
CCN(CC)Cc1ccccc1Sc1ccccc1	-1.1%	18.3%	-8.3%
SMILES	Luc counter	VP16 counter	RORgamma inh
C=CCCN(C(C)C(=O)OC)S(=O)(=O)c1ccccc1Br (stereo not given)	x	-3.6%	-23.1%
Cc1cc(C)n(-c2cc(N3CCOCC3)ncn2)n1	0.5%	4.0%	-5.7%
O=C(/C=C/c1ccccc1)NC(NC(=S)Nc1ccc(C(=O)O)cc1)C(Cl)(Cl)Cl (stereo not given)	1.1%	3.2%	-1.0%[10 µM]
O=C1C[C@@H](c2ccc(O)c(O)c2)Oc2c1ccc(O[C@@H]1O[C@H](CO)[C@@H](O)[C@H](O)[C@H]1O)c2O	x	-12.1%	-6.4%
O=C(O)CCCNC(=O)CC1S/C(=N/N=C/c2ccccc2O)NC1=O (stereo not given)	-0.9%	-10.7%	-22.2%
Cc1ccc(OCc2n[nH]c(=S)n2C2CCCCC2)cc1	-1.3%	3.55µM*	1.41µM*
COc1ccc(S(=O)(=O)N2CCCCCC2)cc1C(=O)N1CCCCC1	x	u	1.41µM*
Cc1ccc(-c2cc(C(=O)NC3=NCCS3)c3ccccc3n2)cc1C	-3.0%	11.2µM*	10µM*
COc1ccc(OCc2cc(C(=O)NCC(C)(C)N3CCOCC3)no2)c(Cl)c1	x	-15.0%	-8.0%
FC(F)(F)Oc1ccc(NC(=S)Nc2ccccc2N2CCOCC2)cc1	x	u	7.94µM*
Cc1ccc2[nH]c(C(=O)N/N=C/c3ccccc3C(=O)O)c(-c3ccccc3)c2c1	x	-2.5%	14.5%
S=c1[nH]nc(-c2cccnc2)n1/N=C/C=C/c1ccco1	1.1%	-1.5%	-36.9%
CCC(Oc1ccc2c(=O)c(-c3ccccc3OC)coc2c1)C(=O)OCc1ccccc1 (stereo not given)	-0.2%	7.8%	-6.3%
O=C(CCNS(=O)(=O)c1ccc(Br)cc1)NC1CCCCC1	5.1%	-5.6%	24.9%
CCOC(=O)N1CCc2c(sc(NC(=O)CN(CC)CC)c2C#N)C1	x	1.8%	15.4%
Cc1cc(C)n(-c2nc(NCCC(C)C)c3c4c(sc3n2)COC(C)(C)C4)n1	6.5%	-11.6%	0.631µM*
O=C(NC1CCCCCC1)C(=S)NC1CCCCC1	-5.1%	6.0%[10 µM]	0.7%
CCn1c(SCC(=O)N/N=C/C=C\c2ccco2)nc2ccccc21	2.9%	u	u
CC(C)CNC(=S)NC1CCCC1	2.9%	u	10µM*
COc1ccc(NC(=O)c2ccc(COc3ccc(C)cc3)o2)cc1	-6.8%	-9.6%	7.2%
COC(=O)NC(/C(C(=O)OC)=C(\C)NCc1ccccc1)c1cccc(C)c1 (stereo not given)	x	-13.6%[10 µM]	-10.8%[10 µM]
O=C(N/N=C/c1cccc([N+](=O)[O-])c1)c1cccc(Br)c1	2.7%	15.3%	u
O=C(NC1CCCCC1)Oc1ccccc1	x	19.7%	-32.1%
Cc1cc(C)n2[nH]c(=O)c(N=Nc3cccc(Cl)c3)c2n1	7.6%	0.7%	8.91µM*
CCN1CCN(CCNC(=O)c2ccc(/C=C3/Sc4ccccc4N(Cc4ccccc4C)C3=O)cc2)CC1	1.6%	17.8µM*	u
SMILES	Luc counter	VP16 counter	RORgamma inh
Cc1ccc(C)c(-c2nnc(NC(=O)Cc3ccc(F)cc3)o2)c1	x	0.562µM*	0.631µM*
Cc1nc2sccn2c(=O)c1S(=O)(=O)N1CCN(c2cccc(Cl)c2)CC1	x	-0.5%	40.5%
COc1cc(OC)c2cc(C(=O)N/N=C/c3ccccc3O)[nH]c2c1	x	5.62µM*	6.31µM*
CC1CCC2C(=O)N3CCCC3C(=O)N2C1c1ccc(Br)cc1 (stereo not given)	x	4.2%[10 µM]	-0.7%[10 µM]
Cc1cccc(-n2c(CNC(=O)Cc3ccccc3)n[nH]c2=S)c1	8.6%	9.1%	-31.7%
CC[C@H](C)[C@H](NC(=O)[C@H](CC(=O)O)NC(=O)[C@H](CC(N)=O)NC(=O)[C@@H](NC(=O)[C@H](CCCNC(=N)N)NC(=O)[C@@H](NC(=O)[C@@H](NC(=O)[C@@H](NC(=O)[C@@H](NC(=O)[C@H](CCCCN)NC(=O)[C@@H](NC(=O)[C@H](CC(C)C)NC(=O)[C@@H](NC(=O)[C@H](CCCCN)NC(=O)[C@@H](NC(=O)[C@H](CC(=O)O)NC(=O)[C@H](CC(=O)O)NC(=O)[C@H](CCC(N)=O)NC(=O)[C@@H](NC(=O)[C@H](CCCCN)NC(=O)[C@H](CCC(N)=O)NC(=O)[C@@H](NC(=O)[C@@H]1CCCN1C(=O)[C@@H](N)C(C)C)[C@@H](C)CC)C(C)C)[C@@H](C)O)[C@@H](C)O)[C@@H](C)CC)[C@@H](C)O)[C@@H](C)CC)C(C)C)[C@@H](C)O)[C@@H](C)CC)C(=O)N[C@@H](CO)C(=O)N[C@@H](Cc1cnc[nH]1)C(=O)N[C@H](C(=O)N[C@@H](CCC(N)=O)C(=O)N[C@@H](CO)C(=O)N[C@H](C(=O)N[C@@H](CO)C(=O)N[C@@H](CO)C(=O)N[C@@H](CCCCN)C(=O)N[C@@H](CCC(N)=O)C(=O)N[C@@H](CCCCN)C(=O)O)C(C)C)[C@@H](C)O	x	-3.9%	8.8%
Cc1ccnc(NC(=O)CN2C(=O)c3ccccc3C2=O)c1	-0.5%	-11.2%	8.8%
CC(C)CC(c1nnnn1Cc1ccccc1)N1CCC(C(N)=O)CC1 (stereo not given)	-1.5%	1.7%	-20.7%
COCc1nnc(NS(=O)(=O)c2c(C)cc(C)cc2C)s1	-2.4%	1.3%	21.8%
Oc1c(Cl)cc(Cl)cc1C=Nc1ccccc1N1CCCC1	3.3%	u	15.8µM*
CC1(C(=O)N/N=C/c2ccc3c(c2)OCO3)CC1(Br)Br (stereo not given)	x	-13.8%	-8.0%
COC(=O)c1ccccc1NC(=S)N1CCN(c2ccccc2)CC1	x	0.0%	-23.0%
Cc1cccc(C(=O)NC(=S)Nc2ccc(S(=O)(=O)N3CCCCC3)cc2)c1	-3.7%	10µM*	14.1µM*
CC(=O)Nc1ncc(Cc2cccc(Cl)c2Cl)s1	3.3%	-1.3%	-12.8%
COc1cc(-c2nc3ccccc3c(=O)n2N)cc(OC)c1OC	5.1%	-15.2%	29.1%
